# Experimental data taken from PubChem BioAssay AID1159580 (chemical genetic matrix, 2015).
# The whole screen tested about 5,500 compounds, of which about 2,000 (36%) were called active. About 18% were inconclusive and are not listed. Some of the results follow. Values without a mark were called inactive. Rule as the data show it: active = normalized growth mostly below about 0.91 (no sharp cut-off); inconclusive = no clear call, values can overlap the other calls; inactive = mostly above about 0.92.
# Assay: chemical genetic growth profiling, strain panel (AID 1159580);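 also: tested at 20 µM; growth read once vehicle control cultures reached saturation at 30 °C; 1 = growth at the plate median or of vehicle wells; lower values mean less growth of the strain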
# Details: S. cerevisiae deletion strains, growth OD
compound,measurement,setting,value
COP(=S)(OC)Oc1ccc(SC)c(C)c1,normalized growth,"locus YAL013W, strain DEP1, hits give low values",1
same,normalized growth,"locus YAL021C, strain ccr4, hits give low values",1.07
same,normalized growth,"locus YAL026C, strain drs2, hits give low values",0.984
same,normalized growth,"locus YAL030W, strain snc1, hits give low values",1
same,normalized growth,"locus YBL061C, strain skt5, hits give low values",0.981
same,normalized growth,"locus YBR009C, strain hhf1, hits give low values",0.904 (active)
same,normalized growth,"locus YBR021W, strain FUR4, hits give low values",0.98
same,normalized growth,"locus YBR023C, strain chs3, hits give low values",0.973
same,normalized growth,"locus YBR171W, strain sec66, hits give low values",0.992
same,normalized growth,"locus YBR229C, strain ROT2, hits give low values",1.02
same,normalized growth,"locus YBR231C, strain swc5, hits give low values",1.03
same,normalized growth,"locus YBR279W, strain paf1, hits give low values",1.01
same,normalized growth,"locus YCL011C, strain gbp2, hits give low values",0.955
same,normalized growth,"locus YCL016C, strain dcc1, hits give low values",0.954
same,normalized growth,"locus YCL029C, strain bik1, hits give low values",0.988
same,normalized growth,"locus YCL069W, strain vba3, hits give low values",0.981
same,normalized growth,"locus YCR088W, strain abp1, hits give low values",1
same,normalized growth,"locus YDL005C, strain med2, hits give low values",1.01
same,normalized growth,"locus YDL035C, strain GPR1, hits give low values",1.01
same,normalized growth,"locus YDL040C, strain nat1, hits give low values",1
same,normalized growth,"locus YDL074C, strain BRE1, hits give low values",1.01
same,normalized growth,"locus YDL101C, strain DUN1, hits give low values",1.03
same,normalized growth,"locus YDL134C, strain PPH21, hits give low values",1.02
same,normalized growth,"locus YDL185W, strain tfp1, hits give low values",0.986
same,normalized growth,"locus YDL192W, strain arf1, hits give low values",0.989
same,normalized growth,"locus YDR001C, strain nth1, hits give low values",0.999
same,normalized growth,"locus YDR069C, strain doa4, hits give low values",1.02
same,normalized growth,"locus YDR101C, strain arx1, hits give low values",0.988
same,normalized growth,"locus YDR137W, strain rgp1, hits give low values",0.94
same,normalized growth,"locus YDR150W, strain NUM1, hits give low values",1.02
same,normalized growth,"locus YDR159W, strain sac3, hits give low values",0.919
same,normalized growth,"locus YDR162C, strain NBP2, hits give low values",1.01
same,normalized growth,"locus YDR195W, strain ref2",1.2 [resistant] (active)
same,normalized growth,"locus YDR297W, strain sur2, hits give low values",1.01
same,normalized growth,"locus YDR318W, strain mcm21, hits give low values",0.99
same,normalized growth,"locus YDR334W, strain swr1, hits give low values",1.01
same,normalized growth,"locus YDR335W, strain msn5, hits give low values",1.01
same,normalized growth,"locus YDR388W, hits give low values",0.991
same,normalized growth,"locus YDR392W, strain spt3, hits give low values",0.766
same,normalized growth,"locus YDR502C, strain sam2, hits give low values",1
same,normalized growth,"locus YEL003W, strain gim4, hits give low values",1
same,normalized growth,"locus YEL037C, strain rad23, hits give low values",1
same,normalized growth,"locus YEL061C, strain CIN8 (second series), hits give low values",1
same,normalized growth,"locus YEL061C, strain CIN8, hits give low values",1.01
same,normalized growth,"locus YER015W, strain faa2, hits give low values",0.995
same,normalized growth,"locus YER016W, strain bim1, hits give low values",0.978
same,normalized growth,"locus YER110C, hits give low values",0.986
same,normalized growth,"locus YER111C, strain swi4, hits give low values",1.01
same,normalized growth,"locus YER155C, strain BEM2 (second series), hits give low values",0.951
same,normalized growth,"locus YER155C, strain BEM2, hits give low values",1.02
same,normalized growth,"locus YER167W, strain BCK2, hits give low values",1
same,normalized growth,"locus YFR010W, strain ubp6, hits give low values",1.03
same,normalized growth,"locus YGL078C, strain dbp3, hits give low values",0.981
same,normalized growth,"locus YGL086W, strain mad1, hits give low values",0.991
same,normalized growth,"locus YGL167C, strain pmr1, hits give low values",0.993
same,normalized growth,"locus YGL173C, strain kem1, hits give low values",0.988
same,normalized growth,"locus YGL227W, strain vid30, hits give low values",1.01
same,normalized growth,"locus YGL240W, strain doc1, hits give low values",0.989
same,normalized growth,"locus YGL248W, strain PDE1, hits give low values",1.03
same,normalized growth,"locus YGL253W, strain hxk2, hits give low values",0.955
same,normalized growth,"locus YGR078C, strain PAC10, hits give low values",0.999
same,normalized growth,"locus YGR135W, strain pre9, hits give low values",0.987
same,normalized growth,"locus YGR229C, strain SMI1, hits give low values",0.984
same,normalized growth,"locus YGR252W, strain gcn5, hits give low values",0.922
same,normalized growth,"locus YHR013C, strain ard1, hits give low values",1.02
same,normalized growth,"locus YHR027C, strain rpn1, hits give low values",0.998
same,normalized growth,"locus YHR030C, strain SLT2, hits give low values",1.02
same,normalized growth,"locus YHR079C, strain IRE1 (second series), hits give low values",0.99
same,normalized growth,"locus YHR094C, strain hxt1, hits give low values",0.984
same,normalized growth,"locus YHR129C, strain ARP1, hits give low values",1.01
same,normalized growth,"locus YHR142W, strain chs7, hits give low values",0.912
same,normalized growth,"locus YHR200W, strain rpn10, hits give low values",0.977
same,normalized growth,"locus YIL066C, strain RNR3, hits give low values",1
same,normalized growth,"locus YIL073C, strain SPO22, hits give low values",0.954
same,normalized growth,"locus YIL125W, strain kgd1, hits give low values",0.996
same,normalized growth,"locus YIR030C, strain dcg1, hits give low values",0.988
same,normalized growth,"locus YJL092W, strain hpr5, hits give low values",0.992
same,normalized growth,"locus YJL095W, strain BCK1 (second series), hits give low values",0.97
same,normalized growth,"locus YJL095W, strain BCK1, hits give low values",0.983
same,normalized growth,"locus YJL115W, strain asf1, hits give low values",1.02
same,normalized growth,"locus YJL129C, strain trk1, hits give low values",0.958
same,normalized growth,"locus YJL134W, strain LCB3, hits give low values",1.02
same,normalized growth,"locus YJL154C, strain vps35, hits give low values",1.01
same,normalized growth,"locus YJL164C, strain tpk1, hits give low values",0.935
same,normalized growth,"locus YJL166W, strain qcr8, hits give low values",0.974
same,normalized growth,"locus YJL168C, strain set2, hits give low values",0.991
same,normalized growth,"locus YJL187C, strain SWE1 (second series), hits give low values",1.01
same,normalized growth,"locus YJR043C, strain POL32, hits give low values",1
